Data published in PubChem BioAssay (NCATS).
Several values for one entry are separate records, joined by “and”; a condition that tells them apart may be missing. Equal values may be shown once. Results filed as inconclusive are left out. Activity calls are given as the source filed them. Calls follow the shape of the dose curve; as a rule, active = well fitted curve in the direction sought with a large enough effect; inconclusive = small, poorly fitted or top-dose-only effect, or another doubt; inactive = no such curve, though single readings can be large; an effect the other way counts as inactive or inconclusive.

Columns and labels:
[1] = Quantitative High-Throughput drug screen in 47 multiple myeloma cell lines against the NCATS MIPE library collection: ARD_JJKsccE7 cell viability assay (AID 1918929)
Outline: (§1)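 Luminescent ATP measurement with CellTiter-Glo gives viability, scaled between DMSO-only wells (100%) and media-only wells (0%). Cells, 500 per well, faced library compounds for 48 hours at 37C.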

[2] = Quantitative High-Throughput drug screen in 47 multiple myeloma cell lines against the NCATS MIPE library collection: Karpas620_DSMZ cell viability assay (AID 1918959); also: nearly all actives have a fitted effect of over 30% in size
Outline: (§2)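 Viability readout: CellTiter-Glo luminescence following 5 min room-temperature incubation with reagent. Prior exposure: 48 h, 37C, humidified 5% CO2, 500 cells per well.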

[3] = Quantitative High-Throughput drug screen in 47 multiple myeloma cell lines against the NCATS MIPE library collection: KMM1_JCRB cell viability assay (AID 1918960); also: nearly all actives have a fitted effect of over 30% in size
Outline: (§3)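 Myeloma cells, 500 per well, were exposed to MIPE 4.0 drugs by pin transfer for 48 h at 37 °C, 5% CO2. Viability was read as ATP luminescence with CellTiter-Glo, normalised to DMSO-only (100%) and medium-only (0%) wells.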

[4] = Quantitative High-Throughput drug screen in 47 multiple myeloma cell lines against the NCATS MIPE library collection: JJN3_DSMZ cell viability assay (AID 1918966; also: nearly all actives have a fitted effect of over 50% in size)
Outline: as §1

[5] = Quantitative High-Throughput drug screen in 47 multiple myeloma cell lines against the NCATS MIPE library collection: H1112_PLB cell viability assay (AID 1918967; also: nearly all actives have a fitted effect of over 30% in size)
Outline: as §1

[6] = Quantitative High-Throughput drug screen in 47 multiple myeloma cell lines against the NCATS MIPE library collection: Karpas25_ECACC cell viability assay (AID 1918968; also: nearly all actives have a fitted effect of over 35% in size)
Outline: as §1

[7] = Quantitative High-Throughput drug screen in 47 multiple myeloma cell lines against the NCATS MIPE library collection: KMS12BM_JCRB cell viability assay (AID 1918971); also: nearly all actives have a fitted effect of over 35% in size
Outline: (§4)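 Myeloma cells (500 per well) were exposed to MIPE 4.0 compounds by pin transfer and incubated 48 hours at 37C, 5% CO2. Viability was read as ATP by CellTiter-Glo luminescence, normalised to DMSO (100%) and media-only (0%) wells.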

[8] = Quantitative High-Throughput drug screen in 47 multiple myeloma cell lines against the NCATS MIPE library collection: KMS12PE_JCRB cell viability assay (AID 1918972); also: nearly all actives have a fitted effect of over 30% in size
Outline: (§5)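 Approved and investigational drugs from MIPE 4.0 were added by pin tool to 500 cells per well. After 48 hours at 37C, ATP-based CellTiter-Glo luminescence indicated remaining viability.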

[9] = Quantitative High-Throughput drug screen in 47 multiple myeloma cell lines against the NCATS MIPE library collection: ARP1_JJKsccF8 cell viability assay (AID 1918928; also: nearly all actives have a fitted effect of over 40% in size)
Outline: as §3

[10] = Quantitative High-Throughput drug screen in 47 multiple myeloma cell lines against the NCATS MIPE library collection: JIM3_ECACC cell viability assay (AID 1918963; also: nearly all actives have a fitted effect of over 35% in size)
Outline: as §2

[11] = Quantitative High-Throughput drug screen in 47 multiple myeloma cell lines against the NCATS MIPE library collection: KHM11_PLB cell viability assay (AID 1918962); also: nearly all actives have a fitted effect of over 35% in size
Outline: as §2

[12] = Quantitative High-Throughput drug screen in 47 multiple myeloma cell lines against the NCATS MIPE library collection: INA6_PLB cell viability assay (AID 1918965; also: nearly all actives have a fitted effect of over 55% in size)
Outline: as §5

[13] = Quantitative High-Throughput drug screen in 47 multiple myeloma cell lines against the NCATS MIPE library collection: KMS27_JCRB cell viability assay (AID 1918970); also: nearly all actives have a fitted effect of over 30% in size
Outline: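 Viability inhibition screen, 48 h compound exposure, luminescent ATP read-out.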

[14] = Quantitative High-Throughput drug screen in 47 multiple myeloma cell lines against the NCATS MIPE library collection: KMS20_JCRB cell viability assay (AID 1918973); also: nearly all actives have a fitted effect of over 45% in size
Outline: as §1

[15] = Quantitative High-Throughput drug screen in 47 multiple myeloma cell lines against the NCATS MIPE library collection: Karpas417_ECACC cell viability assay (AID 1918961); settings: Karpas417 myeloma viability, CellTiter-Glo ATP luminescence, 48 h; viability (% of DMSO): at 45.8 µM (top of the series) unless noted
Outline: as §5

[16] = Quantitative High-Throughput drug screen in 47 multiple myeloma cell lines against the NCATS MIPE library collection: KMS21BM_JCRB cell viability assay (AID 1918974); settings: ATP luminescence, 48 h; viability: at 45.8 µM (top of the series) unless noted
Outline: as §1

[17] = Quantitative High-Throughput drug screen in 47 multiple myeloma cell lines against the NCATS MIPE library collection: JIM1_ECACC cell viability assay (AID 1918964)
Outline: as §1

[18] = Quantitative High-Throughput drug screen in 47 multiple myeloma cell lines against the NCATS MIPE library collection: KMS26_JCRB cell viability assay (AID 1918975); also: nearly all actives have a fitted effect of over 45% in size
Outline: as §4

[19] = Quantitative High-Throughput drug screen in 47 multiple myeloma cell lines against the NCATS MIPE library collection: AMO1_DSMZ cell viability assay (AID 1918927; also: nearly all actives have a fitted effect of over 30% in size)
Outline: as §1
Potency is read from the fitted curve at half-maximal effect.

O=C(O)COCCN1CCN(C(c2ccccc2)c2ccc(Cl)cc2)CC1 (stereo not given)
inactive: Potency [1] | Potency [2] | Potency [3] | Potency [4] | Potency [5] | Potency [6] | Potency [7] | Potency [8]

NC(=O)c1ccc(I)c([N+](=O)[O-])c1
active: Potency [10] 18.7 µM | Potency [6] 23.5 µM
inactive: Potency [9] | Potency [3] | Potency [5]

Nc1nc2ccc(OC(F)(F)F)cc2s1
inactive: Potency [2] | Potency [3] | Potency [11] | Potency [10] | Potency [12] | Potency [5] | Potency [6] | Potency [13] | Potency [8] | Potency [14]
active: Potency [1] 16.6 µM | Potency [4] 16.6 µM | Potency [7] 16.6 µM

O=C1[C@H](Cc2ccc(O)cc2)N2C(=O)CCN(C(=O)NCc3ccccc3)[C@H]2CN1Cc1cccc2ccccc12
inactive: Potency [2] | Potency [3] | Potency [15] | Potency [8]
active: Potency [9] 4.18 µM | Potency [11] 2.96 µM | Potency [4] 7.43 µM | Potency [6] 14.8 µM | Potency [7] 4.18 µM

COc1ccc(-c2ccc3c(N4CCOC[C@H]4C)nc(N4CCOC[C@H]4C)nc3n2)cc1CO
active: Potency [12] 0.0372 µM | Potency [4] 0.0132 µM | Potency [6] 0.0166 µM | Potency [7] 0.0118 µM | Potency [8] 0.059 µM | Potency [14] 0.0093 µM | Potency [16] 0.0662 µM

COc1cc(Oc2ccnc3cc(OC)c(OC)cc23)ccc1NC(=O)NC(C)c1nccs1 (stereo not given)
active: Potency [2] 7.43 µM | Potency [10] 20.9 µM | Potency [17] 0.105 µM | Potency [6] 23.5 µM | Potency [13] 5.9 µM

Nc1ncnc2nc(-c3ccc(N4CCOCC4)nc3)cc(-c3cccc(Br)c3)c12
active: Potency [12] 18.7 µM
inactive: Potency [2] | Potency [15] | Potency [11] | Potency [13] | Potency [8] | Potency [18]

CC1(C)Cc2c(-c3ccccc3)c(-c3ccc(Cl)cc3)c(CC(=O)O)n2C1
active: Potency [9] 23.5 µM | Potency [2] 6.62 µM | Potency [3] 2.35 µM | Potency [4] 20.9 µM | Potency [7] 20.9 µM
inactive: Potency [1]

Cn1c(=O)c(F)c(Nc2ccc(I)cc2F)c2c(=O)n(C[C@@H](O)CO)cnc21
inactive: Potency [18]
active: Potency [2] 0.0118 µM | Potency [3] 16.6 µM | Potency [10] 3.32 µM | Potency [6] 13.2 µM | Potency [13] 1.87 µM | Potency [8] 18.7 µM | Potency [14] 0.0118 µM

NCCc1ccc(O)c(O)c1
inactive: Potency [5]
active: Potency [2] 20.9 µM | Potency [10] 18.7 µM | Potency [4] 20.9 µM | Potency [6] 14.8 µM | Potency [13] 16.6 µM | Potency [7] 7.43 µM | Potency [8] 20.9 µM

COc1cc2c(cc1OC)CN(CCc1ccc(NC(=O)c3cccc4c(=O)c5cccc(OC)c5[nH]c34)cc1)CC2
inactive: Potency [9] | Potency [3] | Potency [17]

Cc1[nH]c(=O)c(C#N)cc1-c1ccc2nccn2c1
inactive: Potency [9] | Potency [1] | Potency [3] | Potency [17] | Potency [4] | Potency [5] | Potency [6] | Potency [8]

CCCc1nn(C)c2c(=O)[nH]c(-c3cc(S(=O)(=O)N4CCN(C)CC4)ccc3OCC)nc12
inactive: Potency [19] | Potency [3] | Potency [15] | Potency [8]
active: Potency [4] 18.7 µM | Potency [7] 11.8 µM | Potency [14] 18.7 µM

CNC(=O)c1ccc(N2C(=S)N(c3ccc(C#N)c(C(F)(F)F)c3)C(=O)C2(C)C)cc1F
active: Potency [3] 9.35 µM | Potency [6] 18.7 µM
inactive: Potency [9] | Potency [10] | Potency [5]

CCN(CC)CCCC(C)Nc1ccnc2cc(Cl)ccc12 (stereo not given)
inactive: Potency [3] | Potency [10] | Potency [17] | Potency [4] | Potency [5] | Potency [7] | Potency [18]
active: Potency [19] 0.187 µM | Potency [15] 0.0526 µM | Potency [8] 1.66 µM

COc1ccc(CCN2CCN(CCCc3ccccc3)CC2)cc1OC
active: Potency [16] 3.32 µM
inactive: Potency [9] | Potency [5] | Potency [7]

NC(=O)c1ccc(-c2nc(-c3ccc4c(c3)OCO4)c(-c3ccccn3)[nH]2)cc1
active: Potency [3] 1.66 µM | Potency [4] 0.0042 µM
inactive: Potency [2] | Potency [5] | Potency [13] | Potency [8] | Potency [14]

CN1CCN(CCCN2c3ccccc3Sc3ccc(C(F)(F)F)cc32)CC1
inactive: Potency [19] | Potency [3] | Potency [17] | Potency [7] | Potency [8]
active: viability (% of DMSO) [15] 113% | Potency [10] 8.33 µM | Potency [12] 9.35 µM | Potency [5] 7.43 µM | Potency [6] 4.18 µM | Potency [14] 16.6 µM

O=C(c1cc(Cc2n[nH]c(=O)c3ccccc23)ccc1F)N1CCN(C(=O)C2CC2)CC1
active: Potency [12] 16.6 µM
inactive: Potency [9] | Potency [2] | Potency [17] | Potency [7]

CCC(C)N(C)C(=O)c1cc2ccccc2c(-c2ccccc2Cl)n1 (stereo not given)
active: Potency [9] 0.296 µM | Potency [13] 16.6 µM
inactive: Potency [12] | Potency [5] | Potency [14]

COc1cc(F)c(F)c(Nc2ccc(I)cc2F)c1NS(=O)(=O)C1(C[C@H](O)CO)CC1
active: Potency [2] 20.9 µM | Potency [15] 16.6 µM | Potency [17] 16.6 µM | Potency [5] 14.8 µM | Potency [6] 20.9 µM | Potency [13] 16.6 µM | Potency [8] 16.6 µM | Potency [18] 13.2 µM
inactive: Potency [12]

O=C1CCC(N2C(=O)c3ccccc3C2=O)C(=O)N1 (stereo not given)
active: Potency [9] 0.0662 µM | Potency [7] 18.7 µM
inactive: Potency [2] | Potency [3] | Potency [11] | Potency [10] | Potency [17] | Potency [12] | Potency [5] | Potency [6] | Potency [13] | Potency [8]

COCC(=O)NCC=Cc1ccc2ncnc(Nc3ccc(Oc4ccc(C)nc4)c(C)c3)c2c1
active: Potency [1] 11.8 µM | Potency [3] 8.33 µM | Potency [15] 10.5 µM | Potency [10] 16.6 µM | Potency [17] 16.6 µM | Potency [12] 10.5 µM | Potency [4] 23.5 µM | Potency [6] 6.62 µM | Potency [8] 16.6 µM

CC(C=CC1=C(C)CCCC1(C)C)=CC=CC(C)=CC(=O)O
inactive: Potency [3]
active: Potency [11] 5.9 µM | Potency [10] 20.9 µM and 4.69 µM | Potency [12] 14.8 µM and 5.9 µM | Potency [4] 5.9 µM and 1.66 µM | Potency [5] 14.8 µM and 11.8 µM | Potency [6] 16.6 µM and 18.7 µM | Potency [13] 3.72 µM

CCn1c(-c2nonc2N)nc2c(C#CC(C)(C)O)ncc(OC[C@H]3CCCNC3)c21
active: Potency [9] 0.59 µM | Potency [1] 0.148 µM | Potency [12] 4.18 µM | Potency [5] 14.8 µM | Potency [6] 1.18 µM | Potency [13] 0.418 µM | Potency [7] 14.8 µM

Cc1cc([C@@H](C)Nc2ccccc2C(=O)O)c2nc(N3CCOCC3)cc(=O)n2c1
active: Potency [9] 0.481 µM | viability (% of DMSO) [15] 5.47% [at 92.2 µM] | Potency [12] 13.6 µM | Potency [6] 3.03 µM | Potency [13] 10.8 µM | viability [16] 15.1% [at 92.2 µM]

O=c1ncn2nc(Sc3ccc(F)cc3F)ccc2c1-c1c(Cl)cccc1Cl
inactive: Potency [10] | Potency [17]
active: Potency [19] 18.7 µM | Potency [12] 4.18 µM | Potency [6] 14.8 µM | Potency [13] 18.7 µM | Potency [7] 18.7 µM

O=C(C1CC1)N1CC[C@@H](Cn2c(-c3ccc(-c4ccc5occc5c4)cc3)nc3cnccc32)C1
active: Potency [10] 16.6 µM | Potency [12] 20.9 µM | Potency [8] 29.6 µM
inactive: Potency [5]

CN(C)c1ccc(C2Nc3ccc4ccccc4c3C3=C2C(=O)CC(C)(C)C3)cc1Br (stereo not given)
active: Potency [3] 4.69 µM | Potency [17] 0.0019 µM | Potency [4] 11.8 µM | Potency [5] 5.26 µM | Potency [6] 5.9 µM | Potency [8] 5.9 µM | Potency [18] 16.6 µM
